# Fh CTSL1 inh – cathepsin L1 inhibition, PFM18AAP counter-screen; recombinant F. hepatica cathepsin L1, Z-Leu-Arg-MCA fluorescence; inhibition, % at 5.96 µM; actives 0.49% (n = 300,000);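 active means inhibition above the mean of all tested compounds plus 3 SD, set per screening campaign, cut at about 17% in these data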;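 further: 0% = plate median of test compound wells and 100% = 1 µM Z-Phe-Ala-diazomethylketone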
# Calb FLC – affects C. albicans growth with fluconazole; C. albicans CaCi-2 (fluconazole-resistant clinical isolate) + fluconazole, Alamar Blue growth, 48 h; growth inhibition, % (concentration not given with the values); actives 0.57% (n = 300,000);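 active means growth inhibition above about 58% in most replicates, limit read from the data, passing the limit was not always enough; inconclusive means exactly half the replicates above a set limit; inactive means most replicates below a set limit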;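 further: all wells also contain fluconazole at 8 µg/ml as a sub-toxic cotreatment; 0% = median of DMSO wells and 100% = median of geldanamycin control wells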
# M18AAP inhibitor – blocks P. falciparum M18 aspartyl aminopeptidase | recombinant PfM18AAP, H-Glu-NHMec fluorogenic cleavage | inhibition, % at 7.35 µM | actives 1.2% (n = 290,000) | AID 1822;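 active means inhibition above the campaign mean inhibition over all tested compounds plus 3 SD, cut at about 28% in these data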;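 further: 0% = plate median of test compound wells and 100% = 2 mM ZnCl2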
# Rin1-Abl PPI inh – human Rin1-Abl interaction inhibition. AID 588664. P00519+Q13671. actives 0.4% (n = 360,000). TR-FRET Rin1/Abl binding, biochemical. inhibition, % at 7.35 µM; in the data active means inhibition above about 5%, passing the limit was not always enough
# Rin1 Abl conf – confirmation of inhibitors of human Rin1-Abl interaction. actives 49% (n = 1,300). inhibition, % at 7.35 µM. TR-FRET Rin1-Abl binding, purified proteins. shares compounds with Rin1-Abl PPI inh
# GFP quench – counter-screen for Rin1-Abl inhibitors: GFP fluorescence quenchers; shares compounds with Rin1-Abl PPI inh; inhibitors/quenchers counterscreen; inhibition, % at 6.75 µM; actives 8.5% (n = 1,300); AID 602125;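 further: ABL1-eGFP fusion protein alone without its partner RIN1-SBP; 0% = protein with vehicle and 100% = wells lacking protein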
# GFP quench dose – quenches GFP in dose response, Rin1-Abl counter-screen; shares compounds with Rin1-Abl PPI inh; GFP fluorescence interference/quenching counterscreen; IC50, µM; 230 tested, under 10 active; call rule not given here;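 further: ABL1-eGFP fusion protein alone without its RIN1 binding partner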
# * = called active by the depositor; ? = inconclusive; · = no result shown. Sampled rows, rich in hits. Any-hit rate of the full collection: about 2.1%. Unless noted, no stated cut-off is given here; in the data, active means inhibition above about 6.5%; inactive means the rest.
SMILES,Fh CTSL1 inh,Calb FLC,M18AAP inhibitor,Rin1-Abl PPI inh,Rin1 Abl conf,GFP quench,others
COc1ccc(/C=N/Nc2nnc(C)n2N)cc1OC,1.2,0.8,25.5,-3.8,·,·,
CCCC(/C=C/c1ccc(OC(C)=O)cc1)=C1/c2ccccc2C(=O)N1c1ccccc1,·,·,·,-1.3,·,·,
COCCCNc1nc2ccccc2nc1NS(=O)(=O)c1cccs1,2.1,18.6,-5.3,14.3*,-2.7,-0.2,
O=C(CCn1ccc2ccccc21)Nc1ccc(N2CCOCC2)cc1,2.2,?,-2.2,-2.3,·,·,
OCCNc1ncnc2c1ncn2[C@H]1CN(Cc2ccc(-c3ccccc3)cc2)C[C@@H](CO)O1,·,·,·,24.2*,27.9*,0.0,GFP quench dose=>67.5
CC[C@]12c3[nH]c4ccc(OC)cc4c3CCN1C(=O)C(CC(=O)NC/C=C(\C)CCC=C(C)C)C[C@@H]2C(=O)N1CCN(C(=O)c2ccco2)CC1 (some centres undefined),·,·,·,11.3*,5.1,0.9,
Cc1ccc(S(=O)(=O)N2CCCC2CNC(=O)C(=O)NCc2ccc3c(c2)OCO3)cc1 (centres undefined),·,·,·,10.4*,5.8,-0.5,
Oc1c(C(Nc2nc3ccccc3s2)c2ccco2)ccc2cccnc12 (centres undefined),-0.6,?,25.6,1.4,·,·,
CCOC(=O)c1c(NC(=O)CSc2n[nH]c(CNc3ccccc3)n2)sc(C)c1C,3.9,28.2,1.1,-2.6,·,·,
CCCCc1cc(=O)oc2cc(OCC(=O)N3CCOCC3)ccc12,-2.9,-14.1,4.8,-1.4,·,·,
COCCN=c1scc(-c2ccccc2)n1/N=C/c1c[nH]c2ccccc12,2.2,17.0,-1.7,2.9,·,·,
CN1CCO/C1=C(\C(Cl)=C(Cl)Cl)[N+](=O)[O-],0.9,-10.6,-3.1,-3.2,·,·,
CC[C@]12c3[nH]c4ccccc4c3CCN1C(=O)C(CC(=O)NCc1cccc(C(F)(F)F)c1)C[C@@H]2C(=O)N1CCN(C(=O)C2CC2)CC1 (some centres undefined),·,·,·,-5.2,·,·,
COc1cc2nc(Nc3cccc(F)c3)nc(N)c2cc1OC,0.6,-0.4,-1.7,8.9*,13.5*,0.9,
O=C(NCc1ccc(F)cc1)C1CCN(S(=O)(=O)N2CCOCC2)CC1,-1.1,-11.9,0.9,8.4*,1.3,0.6,
Oc1ccc(/C=N/Nc2ncc(Br)cn2)c(O)c1,3.4,1.7,51.7*,12.3*,9.9*,1.5,
CCN(CC(=O)Nc1c(F)cccc1F)C(=O)CSC(=S)N1CCCC1,·,·,·,-2.0,·,·,
O=[N+]([O-])c1ccc(C(O)CSC(=S)N2CCCCC2)cc1 (centres undefined),-4.0,-21.0,-1.9,0.1,·,·,
Cc1cc(-c2nn(-c3ccccc3F)cc2CN2CCCC(O)C2)c(C)s1 (centres undefined),-3.9,-2.3,-0.3,5.7*,1.3,-0.3,
CC(=O)Nc1cccc(-c2ccnc3c2CC(C(=O)NCc2ccc(N4CCN(C)CC4)cc2)O3)c1 (centres undefined),·,·,·,30.8*,27.9*,-0.8,GFP quench dose=>67.5
CCOCCOC(NC(=O)c1ccccc1)(C(F)(F)F)C(F)(F)F,-2.4,-2.1,1.8,2.8,·,·,
COc1cc(/C=N/Nc2nn3cnnc3c3ccccc23)ccc1O,2.6,3.4,4.9,-0.5,·,·,
CN(CCc1ccccc1)C(=O)c1ccc(NC(=O)Cc2ccc(NC(=O)C3CCN(C(=O)C4CC4)CC3)cc2)cc1,·,·,·,13.0*,14.7*,-4.0,
COc1ccc(N(CC(=O)NCc2ccc(F)cc2)C(=O)c2snc(C(N)=O)c2N)cc1,-0.9,7.5,-1.9,-0.4,·,·,
